From PubChem BioAssay (Tox21) come the findings set out here.

A number with no mark means an inactive call. Records with an inconclusive call do not appear. Active and inactive are the calls of the source. Unless noted, the call rests on the fitted dose curve; in most records, active means well fitted curve in the direction sought with a large enough effect in the repeat runs; inconclusive means weak or mixed curves; inactive means no such curve, though single readings can be large; an effect the other way counts as inactive or inconclusive.

Experiment [1] in a line: qHTS assay for small molecules that induce genotoxicity in human embryonic kidney cells expressing luciferase-tagged ATAD5 (AID 651632). Further: nearly all actives have a fitted effect of over 15% in size. Further: potency means the concentration at half of the fitted maximal effect. The method, boiled down:
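ATAD5-luc HEK293T, 2,000 cells/well; cpd or DMSO pin-transferred; 16 hr, 37C/5% CO2; Amplite 30 min RT; luminescence.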
A general note: In qHTS, concentration-response curves come from the screen itself.

The nature of experiment [2]: qHTS assay for small molecules that induce genotoxicity in human embryonic kidney cells expressing luciferase-tagged ATAD5 - cell viability (AID 651634; calls by dose curve; further: nearly all actives have a fitted effect of over 25% in size; further: potency means the concentration at half of the fitted maximal effect). The method, boiled down:
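Fluorescence from CellTiter-Fluor, reporting protease activity within live cells, served as the viability read-out. HEK293T cells carrying luciferase-tagged ATAD5 had been treated with compound for 15.5 hr at 37C.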

The nature of experiment [3]: qHTS assay for small molecule disruptors of the mitochondrial membrane potential - cell viability (AID 720634; calls by dose curve; further: nearly all actives have a fitted effect of over 20% in size; further: potency means the concentration at half of the fitted maximal effect). Summed up: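 Cells: HepG2, 2,000/well, attached overnight. Compound 1 hr, 37 C/5% CO2. +m-MPI dye, +CellTiter-Glo 30 min RT. Readout: luminescence (ATP).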
The nature of experiment [4]: qHTS assay for small molecule disruptors of the mitochondrial membrane potential (AID 720635). Further: potency means the concentration at half of the fitted maximal effect. Summed up:
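HepG2 cells exposed to compound 1 hr at 37C, then Mito-MPS dye 30 min. Ratio read of aggregate (540/590 nm) versus monomer (490/535 nm) fluorescence.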

The nature of experiment [5]: qHTS assay to test for compound auto fluorescence at 590 nm (red) in HepG2 cells (AID 720674). Summed up: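 HepG2 cells, 2,000 per well in MEM with 10% FBS, attached overnight at 37 C, then got 23 nL compound or DMSO. After 1 hr at 37 C, 5% CO2, red fluorescence was read at 540/590 nm against Rose Bengal sodium as reference.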
Experiment [6] can be described thus: qHTS assay to test for compound auto fluorescence at 535 nm (green) in HepG2 cells (AID 720675).
Experiment [7] in a line: qHTS assay to test for compound auto fluorescence at 460 nm (blue) in HEK293 cells (AID 720678). The method, boiled down: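 HEK293 cells (2,000/well, medium with 10% dialyzed FBS) attached 4-5 hr, then exposed to compound overnight at 37C, 5% CO2. Blue fluorescence read at 405/460 nm, with triamterene as reference fluorophore.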
Experiment [8] can be described thus: qHTS assay to test for compound auto fluorescence at 590 nm (red) in HEK293 cells (AID 720679). Summed up:
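HEK293 cells (2,000/well, 10% dialyzed FBS) attached 4-5 hr, then dosed with compound or DMSO and incubated overnight at 37C, 5% CO2. Red fluorescence read at 540/590 nm, Rose Bengal sodium as reference fluorophore.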

Experiment [9] can be described thus: qHTS assay to test for compound auto fluorescence at 535 nm (green) in HEK293 cells (AID 720680).
A short description of experiment [10]: qHTS assay to test for compound auto fluorescence at 460 nm (blue) in HEK293 cell free culture (AID 720681). Summed up:
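Compounds were added to cell-free DMEM with 10% FBS and fluorescence read directly. The blue channel used 405 nm excitation and 460 nm emission, with triamterene as the reference fluorophore.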

Experiment [11] can be described thus: qHTS assay to test for compound auto fluorescence at 590 nm (red) in HEK293 cell free culture (AID 720683). The method, boiled down: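 Cell-free wells of DMEM with 10% FBS received compound, and intrinsic fluorescence was read at excitation/emission 540/590 nm. Values expressed as equivalence to Rose Bengal sodium.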
A short description of experiment [12]: qHTS assay to test for compound auto fluorescence at 590 nm (red) in HepG2 cell free culture (AID 720684). The method, boiled down: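 Compound was pinned into wells holding MEM with 10% FBS and no cells, and red fluorescence was read at Ex/Em 540/590 nm. Signal is expressed as auto fluorescence equivalency relative to Rose Bengal sodium.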
Experiment [13] in a line: qHTS assay to test for compound auto fluorescence at 460 nm (blue) in HepG2 cell free culture (AID 720685). The method, boiled down:
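Compound (23 nL) or DMSO pinned into cell-free MEM with 10% FBS; blue fluorescence read at 405/460 nm excitation/emission, expressed as auto-fluorescence equivalency to triamterene.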

Experiment [14] in a line: qHTS assay to test for compound auto fluorescence at 535 nm (green) in HepG2 cell free culture (AID 720686).
A short description of experiment [15]: qHTS assay to test for compound auto fluorescence at 460 nm (blue) in HepG2 cells (AID 720687). Summed up:
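HepG2 cells in MEM with 10% FBS, attached overnight at 37 C, were exposed to compound or DMSO for 1 hr at 37 C, 5% CO2. Blue fluorescence was read at 405/460 nm, with triamterene as reference fluorophore.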

A short description of experiment [16]: qHTS assay for small molecule agonists of the p53 signaling pathway - cell viability (AID 651633; calls by dose curve; further: nearly all actives have a fitted effect of over 30% in size; further: potency means the concentration at half of the fitted maximal effect). Summed up:
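p53RE-bla cells were treated with compound for 16 hours at 37 C. Cytotoxicity was then measured as CellTiter-Glo luminescence after 30 min at room temperature.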

Experiment [17] can be described thus: qHTS assay to test for compound auto fluorescence at 535 nm (green) in HEK293 cell free culture (AID 720682). The method, boiled down: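 Green-label autofluorescence (485 nm excitation, 535 nm emission) measured on compound added to cell-free culture medium (DMEM, 10% FBS). Output is expressed relative to fluorescein.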
Experiment [18] addresses Glucocorticoid receptor (Homo sapiens) (UniProt P04150). The experiment is described as follows: qHTS assay to identify small molecule agonists of the glucocorticoid receptor (GR) signaling pathway (AID 720691; active means well fitted activation curve with a large enough effect in the signal ratio in the repeat runs, not every such curve was filed as active; the % refers to the signal ratio). The method, boiled down:
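Fluorescence intensity from LiveBLAzer B/G FRET substrate (2 h, room temperature) reports beta-lactamase expression driven by the glucocorticoid response element in GR-bla HeLa cells after 18 h compound exposure at 37 C.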

For experiment [19] the target is unchanged. The experiment is described as follows: qHTS assay to identify small molecule antagonists of the glucocorticoid receptor (GR) signaling pathway (AID 720692; active means well fitted inhibition curve with a large enough effect in the signal ratio in the repeat runs, not every such curve was filed as active; the % refers to the signal ratio). Summed up: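 HeLa GR-bla cells; cmpd + dex 5 nM final, 18 h 37 C; LiveBLAzer B/G FRET substrate 2 h RT; fluorescence intensity read. Antagonist mode, qHTS.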

Chain of Glucocorticoid receptor (Homo sapiens) (P04150 whole entry, looked up): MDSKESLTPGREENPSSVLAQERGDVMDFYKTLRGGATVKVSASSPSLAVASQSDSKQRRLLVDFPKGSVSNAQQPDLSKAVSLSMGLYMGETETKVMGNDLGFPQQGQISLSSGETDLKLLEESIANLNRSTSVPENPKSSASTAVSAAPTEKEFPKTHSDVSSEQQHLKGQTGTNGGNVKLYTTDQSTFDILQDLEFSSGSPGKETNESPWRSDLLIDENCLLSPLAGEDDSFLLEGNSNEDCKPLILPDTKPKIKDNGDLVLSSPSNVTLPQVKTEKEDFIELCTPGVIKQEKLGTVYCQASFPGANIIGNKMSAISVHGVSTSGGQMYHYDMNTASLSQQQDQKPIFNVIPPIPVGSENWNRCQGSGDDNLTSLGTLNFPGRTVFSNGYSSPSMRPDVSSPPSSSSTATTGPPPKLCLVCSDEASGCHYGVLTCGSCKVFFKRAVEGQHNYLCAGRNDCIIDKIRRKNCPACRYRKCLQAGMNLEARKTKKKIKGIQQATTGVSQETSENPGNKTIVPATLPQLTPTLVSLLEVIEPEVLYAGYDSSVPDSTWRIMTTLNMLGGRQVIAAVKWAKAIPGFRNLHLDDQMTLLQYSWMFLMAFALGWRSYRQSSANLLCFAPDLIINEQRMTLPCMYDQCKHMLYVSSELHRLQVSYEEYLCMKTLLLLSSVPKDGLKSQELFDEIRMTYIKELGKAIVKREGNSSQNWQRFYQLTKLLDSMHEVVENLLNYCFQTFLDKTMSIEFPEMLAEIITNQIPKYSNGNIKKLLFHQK

Turning to `CCN(CC)C(=S)[S-].CCN(CC)C(=S)[S-].[Zn+2]`, the figures for the Potency in [1], in [2] and in [4] were 5.4 µM (active), 15.2 µM (active) and 3.41 µM (active), respectively. Besides, the Potency entry in [3], in [7], in [10], in [13] and in experiment [15] was “inactive” each time. The outcome in [5], in experiment [6], in experiment [8], in experiment [9], in experiment [11] and in experiment [12] was inactive. Besides, in experiment [14], the outcome was inactive.

Turning to `[Hg+2].[I-].[I-]`, the values for the Potency in experiment [16], in experiment [3] and in experiment [4] were 61.1 µM (active), 48.6 µM (active) and 17.2 µM (active), respectively. Moreover, the compound was called inactive in experiment [5], in experiment [6], in experiment [8], in experiment [9], in experiment [17] and in [11]. Besides, the compound was called inactive in experiment [12] and in [14]. Moreover, the Potency result in experiment [10], in experiment [13] and in [15] was “inactive” in each case.

In the case of `CC1(c2ccc(Oc3ccccc3)cc2)OC(=O)N(Nc2ccccc2)C1=O` (stereo not drawn), the Potency result in [1], in experiment [7], in experiment [10], in experiment [13] and in experiment [15] was “inactive” in each case. In [4], the Potency is 3.88 µM (active). Moreover, the outcome in experiment [5], in experiment [6], in experiment [8], in experiment [9], in [17] and in experiment [11] was inactive. Also, the compound was classed as inactive in experiment [12] and in [14].

For the compound `CCCCCCCCc1ccc(O)cc1`, the Potency was 12.3 µM (active) in [16], 15.4 µM (active) in experiment [3] and 4.89 µM (active) in experiment [4]. In addition, the compound was called inactive in experiment [5], in [6], in [8], in [9], in experiment [17] and in experiment [11]. The outcome in experiment [12] and in [14] was inactive. Besides, the Potency result in experiment [10], in experiment [15] and in experiment [18] was “inactive” throughout.

`CCCCN(CCCC)C(=S)[S-].CCCCN(CCCC)C(=S)[S-].[Zn+2]`: the Potency result in experiment [3], in experiment [7], in experiment [10], in [13] and in experiment [15] was “inactive” throughout. Besides, the Potency in experiment [4] is 27.3 µM (active). Moreover, the compound was classed as inactive in [5], in [6], in experiment [8], in experiment [9], in experiment [11] and in [12]. The compound was classed as inactive in experiment [14].

As to `O=C(O)C1C2CCC(O2)C1C(=O)O` (stereo not drawn), the Potency result in experiment [16], in [2], in experiment [7], in [10], in experiment [13] and in [15] was “inactive” throughout. The Potency entry in experiment [18] and in experiment [19] was “inactive” in each case. In addition, the compound was classed as inactive in experiment [5], in experiment [6], in experiment [8], in [9], in experiment [17] and in experiment [11]. In addition, the call in experiment [12] and in experiment [14] was inactive.

Take `O=[N+]([O-])c1cc(C(F)(F)F)c(Cl)c([N+](=O)[O-])c1Cl`: the Potency is 27.3 µM (active) in [16], 24.3 µM (active) in [2], 15.4 µM (active) in [3] and 13.7 µM (active) in experiment [4]. Besides, the outcome in experiment [5], in [6], in experiment [8], in [9], in experiment [17] and in [11] was inactive. The result in [12] and in experiment [14] was inactive. Also, the Potency result in experiment [7], in experiment [10], in [13] and in experiment [15] was “inactive” throughout.

As for `N#CCCC(Br)(C#N)CBr` (stereo not drawn), the Potency in experiment [4] was 61.1 µM (active). The outcome in experiment [5], in experiment [6], in experiment [8], in experiment [9], in [11] and in experiment [12] was inactive. The call in experiment [14] was inactive. Also, the Potency result in [13], in experiment [15] and in [18] was “inactive” each time.
